SKN-1 inh = C. elegans SKN-1 inhibition | C. elegans VP596 Pgst-4::GFP/RFP ratio, acrylamide-induced, 24 h | inhibition, % at 21.8 µM | 0.49% of 360,000 active | AID 624304;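 active means interference check ratio from 0.5 to 1.5 plus GFP to RFP signal ratio inhibition reaching or exceeding a fixed threshold, cut at about 30% in these data, passing the limit was not always enough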
Efflux pump mplx = blocks antifungal efflux pumps in multiplex yeast assay. AID 485275. 0.44% of 330,000 active. S. cerevisiae Candida pump triplex, Nile Red efflux. inhibition, % at 10 µM;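 active means plate passing quality check with inhibition over a set limit, or well fluorescence over plate mean plus 4 SD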;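 further: Nile Red retained in pooled yeast measured as flow cytometry median fluorescence; 0% = buffer negative control and 100% = Enniatin B positive control; higher means more Nile Red kept so more efflux inhibition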
Mot1-301 SUMO = inhibitors of SUMOylation pathway: yeast Mot1-301 growth rescue. S. cerevisiae Mot1-301 growth rescue, ATP luminescence, 38.5C; percent above DMSO median, 100 means doubled. AID 2716. 1% of 320,000 active. growth rescue, % at 18.8 µM;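 active means every valid replicate shows activation above 250% relative to neutral control wells; inactive means the rest, any valid replicate at or below 250%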;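 further: OY570 slx delta 5 strain wells were the positive control but not used for scaling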
HGIII-sPLA2 inh = Blocks human group III sPLA2 activity; QFRET BODIPY PC-A2 liposome hydrolysis, fluorescence; inhibition, % at 12.2 µM; 0.56% of 370,000 active;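 active means inhibition above mean plus 3 SD of compounds lying within the high and low control bounds, cut at about 19% in these data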;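 further: 0% = median of test compound wells and 100% = no enzyme DMSO wells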
Target sequence (Q9NZ20 whole entry, looked up): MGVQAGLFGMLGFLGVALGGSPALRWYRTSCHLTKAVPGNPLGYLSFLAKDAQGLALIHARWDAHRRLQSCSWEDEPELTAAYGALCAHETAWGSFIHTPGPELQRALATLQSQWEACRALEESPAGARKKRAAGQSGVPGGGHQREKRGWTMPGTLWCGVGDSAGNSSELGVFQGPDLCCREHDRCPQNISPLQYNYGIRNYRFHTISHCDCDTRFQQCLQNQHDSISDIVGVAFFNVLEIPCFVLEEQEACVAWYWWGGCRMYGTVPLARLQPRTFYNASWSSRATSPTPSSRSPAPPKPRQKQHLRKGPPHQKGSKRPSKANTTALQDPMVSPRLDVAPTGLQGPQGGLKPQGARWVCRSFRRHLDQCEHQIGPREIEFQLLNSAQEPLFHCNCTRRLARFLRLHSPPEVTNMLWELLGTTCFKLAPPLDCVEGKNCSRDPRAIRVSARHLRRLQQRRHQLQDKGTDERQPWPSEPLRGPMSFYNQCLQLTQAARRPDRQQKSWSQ
* hit, by the source's call; · = no result given; ! = not confirmed by another sample. An excerpt weighted towards active compounds, which were near 2.2% of everything screened.

SMILES	SKN-1 inh	Efflux pump mplx	Mot1-301 SUMO	HGIII-sPLA2 inh
O=C(NNC(=O)c1ccccc1O)c1ccc(S(=O)(=O)Nc2ccccc2)cc1	-3	0	35	-4
COc1cc([N+](=O)[O-])cc(/C=C2/SC(=S)N(Cc3ccccc3)C2=O)c1O	52*	3.0*	-3	-10
O=C(N/N=C/c1ccc(Cl)cc1)Nc1ccccc1	41*	0	-20	-17
O=c1ccc(Cl)n[nH]1	4	0	-21	12
COc1ccc(Oc2nc(C)nc3c2oc2ccccc23)cc1	14	0	140	-15
COc1ccc(OC)c(NC(=O)CCN2CCN(Cc3ccccc3)CC2)c1	6	0	-3	-9
CCN(CC)CCOc1cccc(C(C)C)c1	-3	0	245	3
CCCCc1c(-c2ccccc2OC)ncn1Cc1ccccc1Cl	·	·	·	-12
CC(C)(C)C(=O)NC(=S)NNC(=O)c1ccc(Cl)cc1Cl	9	0	135	42*
CC(C)(C)c1ccc(C(=O)c2c[nH]c(C(=O)NCCCn3ccnc3)c2)cc1	14	0	324*	-21
CCc1ccc(N(C(C)=O)C2C=CS(=O)(=O)C2)cc1 (centres undefined)	7	0	531*	-1
CCOC(=O)C1=C(Nc2ccccc2)CC(C)(O)C(C(=O)OCC)C1c1ccc(Cl)cc1 (centres undefined)	44*!	0	-20	-4
CN(C(=O)c1ccco1)c1nc(-c2ccccc2)cs1	40*	0	2	0
Cc1cc2ccccc2n1CCNC(=O)C(C)(C)C	44	0	9	0
Cc1ccc(C(=O)Nc2cccc(C(=O)O)c2)cc1S(=O)(=O)N1CCOCC1	12	0	3	4
Cc1ccc(NC(=O)COC(=O)Cn2c(C)csc2=O)c([N+](=O)[O-])c1	-7	0	-22	5
O=[N+]([O-])c1ccc(CSc2nc3ccccc3o2)cc1	69*	0	523	-1
O=C(c1ccccc1)c1cnc[nH]1	8	0	120	9
CC(=O)c1cccc(NC(=O)N2CCCC2C(=O)Nc2c(C)cccc2C)c1 (centres undefined)	37*	0	14	11
CC(C)(C)NC(=S)NNC(=O)[C@H]1C[C@@H]1c1ccccc1	6	0	-19	11
COc1ccc(C(=O)N/C(=C\c2cc(OC)c(OC)cc2[N+](=O)[O-])C(=O)NCC(=O)O)cc1	7	0	11	-4
Fc1ccc(-c2nc3ccc(Cl)cn3c2Cc2ccsc2)cc1	40*	·	·	-14
O=C(CSc1nnc(-c2ccc(Br)cc2)o1)Nc1cccc(C(=O)O)c1	-15	0	-22	4
Cc1ccc(-c2nc(-c3ccccn3)sc2CC(=O)O)cc1	-3	0	328*	5
CN1CCCC(OC(=O)c2cc(Br)ccc2Cl)C1 (centres undefined)	3	0	260*	-8
SMILES	SKN-1 inh	Efflux pump mplx	Mot1-301 SUMO	HGIII-sPLA2 inh
COC(=O)Cn1c(=NC(=O)c2ccc(S(=O)(=O)N3CCOCC3)cc2)sc2cc(S(N)(=O)=O)ccc21	-3	0	-14	-2
CC1(C(=O)O)CCCN(C(=O)c2cc3ccccc3s2)C1 (centres undefined)	4	·	·	0
S=C(NN=Cc1ccc2c(c1)OCO2)NN=Cc1ccc2c(c1)OCO2	12	·	·	-2
Cc1cc(C(=O)N/N=C2\CCCc3ccccc32)c(C)o1	5	0	-4	-1
CC(=O)NNc1nc(-c2ccc(NC(C)=O)cc2)cs1	-1	0	·	0
CC(C)c1ccc2oc(=O)cc(CN3CCOCC3)c2c1	15	0	72	-2
Cc1c(NS(=O)(=O)c2cc(NC(=O)CCN3CCCC(C)C3)ccc2Cl)c(=O)n(-c2ccccc2)n1C (centres undefined)	-3	0	17	-6
N#Cc1ccc(-c2csc(NNC(=O)c3ccccc3)n2)cc1	-1	0	3	39*
CCN(c1ccccc1)S(=O)(=O)c1cccc(C(=O)N(C)CCOc2ccccc2)c1	0	0	-6	-11
O=c1[nH]c2cc([N+](=O)[O-])ccc2c2cc(Br)ccc12	-13	·	·	0
Nc1c(C(=O)Nc2ccc(F)cc2)sc2nc(-c3ccco3)ccc12	45*	1	-6	15
O=C(CN1C(=O)S/C(=C\c2ccc(Cl)cc2)C1=O)NNC(=O)c1ccccc1O	-4	0	79	44*
S=c1[nH]nc(-c2ccc(Cl)cc2Cl)n1-c1ccccc1	0	0	-13	16
C(=C1c2ccccc2-c2ccccc21)c1ccncc1	40*	·	·	4
O=C(CSc1nnc(CNc2ccc(F)cc2)n1Cc1ccco1)NC1CC1	46*	0	-12	5
COc1cccc(/C=N/NC(=O)c2c(C)nc3ccc(Cl)cn23)c1O	20	0	-20	10
CC(N)C12CC3CC(CC(C3)C1)C2 (centres undefined)	9	0	329*!	2
Cn1c(=O)c2[nH]c(C=Cc3ccc4c(c3)OCO4)nc2n(C)c1=O	0	·	·	2
N/C(=N\OC(=O)/C=C/c1ccccc1)c1ccccc1	36*	0	24	-1
FC(F)(F)c1ccccc1Cc1c(-c2ccccc2)nc2ccc(Br)cn12	48*	·	·	-16
COc1ccc(C=NCC2OCCc3ccccc32)cc1OC (centres undefined)	3	0	-17	7
Cc1ccc(C)c(NC(=O)c2cc3ccccc3o2)c1	40*	0	-10	4
CC(Oc1ccc(Cl)cc1Cl)C(=O)NCCN1CCOCC1 (centres undefined)	2	0	77	-5
O=C(N/N=C\c1coc2ccccc2c1=O)c1ccco1	-6	0	461*	-3
CCN1CCN(c2nc3sc4c(c3c3ncnn23)CC(C)CC4)CC1 (centres undefined)	65*	0	3	2
SMILES	SKN-1 inh	Efflux pump mplx	Mot1-301 SUMO	HGIII-sPLA2 inh
COc1cccc(C(=O)N[C@@H](Cc2cccnc2)C(=O)N2CCC[C@H]2C(=O)NC2CCCC2)c1	·	·	·	4
COc1ccc2cc(N3CCCC3=O)ccc2c1	41*	·	·	0
Cc1c(Cl)cccc1NC(=S)N=Nc1c(O)n(CN2CCOCC2)c2ccccc12	1	29*	365*	·
CC(=N\Nc1ccc(Cl)cc1)/C(=N/O)C(=O)Nc1ccccc1	-5	0	256*	-29
O=C(/C=C/c1ccccc1)Nn1cnnc1	35*	0	-1	-1
c1ccc(-c2ccc(-n3ccnc3)cc2)cc1	82*	0	117	-1
CN1CCN(CC(=O)N2CCn3c4c(c5cc(C6CCCCC6)ccc53)CCCC42)CC1 (centres undefined)	2	0	500*	·
Clc1ccc(C2=NCCn3nc4ccccc4c32)cc1	11	0	-15	8
O=[N+]([O-])c1cccc(C2NCC(c3ccccc3Cl)c3c2[nH]c2ccccc32)c1 (centres undefined)	2	0	564*	-3
CN1OC[C@@H]2CN(Cc3ccc4c(c3)OCO4)[C@H](c3ccc(-n4ccnc4)cc3)C[C@@H]21	·	·	·	-6
CN(C)S(=O)(=O)c1ccc(C(=O)Oc2coc(CSc3ncccn3)cc2=O)cc1	3	0	35	0
